We go through five compounds from ChEMBL document CHEMBL3988442, “University of Dundee, Small-Polar-MMV Screening Library” (2021).

Common to all, as to set-up: scale not given: direction of the effect not stated beside the values
Test [1] has as its target Protein translocase subunit SecA (Escherichia coli (strain K12)) (UniProt P10408). Description: Assay to Identify E. coli SecA ATPase Inhibitors. The settings on record: 30 µM. In kind it is functional.
Test [2] has as its target T1, Ubiquitin-activating enzyme e1, putative (Leishmania donovani (strain BPK282A1)) (UniProt E9BSI1).
T1 sequence (whole entry): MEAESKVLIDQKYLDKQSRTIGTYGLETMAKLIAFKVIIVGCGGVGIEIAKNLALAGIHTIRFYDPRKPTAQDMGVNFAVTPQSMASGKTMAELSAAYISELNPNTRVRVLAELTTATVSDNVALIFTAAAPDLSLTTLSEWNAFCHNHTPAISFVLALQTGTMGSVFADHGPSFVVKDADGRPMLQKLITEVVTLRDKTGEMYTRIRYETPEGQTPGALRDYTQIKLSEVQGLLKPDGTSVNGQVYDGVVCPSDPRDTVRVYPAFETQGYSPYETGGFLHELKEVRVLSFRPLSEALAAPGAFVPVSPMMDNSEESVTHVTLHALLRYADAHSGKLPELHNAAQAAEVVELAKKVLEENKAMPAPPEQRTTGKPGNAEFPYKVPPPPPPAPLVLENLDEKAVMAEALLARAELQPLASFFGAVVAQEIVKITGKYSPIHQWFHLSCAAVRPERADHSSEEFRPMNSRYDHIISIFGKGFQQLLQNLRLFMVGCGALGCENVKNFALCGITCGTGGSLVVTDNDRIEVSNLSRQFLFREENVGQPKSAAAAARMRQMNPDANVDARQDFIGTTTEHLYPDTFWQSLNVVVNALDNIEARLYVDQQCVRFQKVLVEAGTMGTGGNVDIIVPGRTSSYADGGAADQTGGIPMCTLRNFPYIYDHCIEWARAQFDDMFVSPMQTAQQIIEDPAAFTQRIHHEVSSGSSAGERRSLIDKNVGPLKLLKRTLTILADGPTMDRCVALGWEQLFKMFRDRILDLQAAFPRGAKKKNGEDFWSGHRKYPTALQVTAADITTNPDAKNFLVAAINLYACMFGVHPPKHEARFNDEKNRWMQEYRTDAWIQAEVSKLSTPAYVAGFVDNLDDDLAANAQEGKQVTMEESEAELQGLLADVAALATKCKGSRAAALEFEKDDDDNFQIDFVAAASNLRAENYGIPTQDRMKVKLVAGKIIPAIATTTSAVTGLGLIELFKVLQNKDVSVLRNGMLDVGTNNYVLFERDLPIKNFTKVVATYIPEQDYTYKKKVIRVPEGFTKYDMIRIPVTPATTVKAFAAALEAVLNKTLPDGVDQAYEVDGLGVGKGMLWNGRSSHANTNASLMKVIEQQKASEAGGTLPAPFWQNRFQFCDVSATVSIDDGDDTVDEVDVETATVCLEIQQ
As to the kind of experiment: Leishmania donovani Ubiquitin Activating Enzyme (LdE1). In kind it is functional. The conditions noted are these: 30 µM.

The target in test [3] is T2, Aspartate--tRNA(Asp/Asn) ligase (Mycobacterium tuberculosis (strain ATCC 25618 / H37Rv)) (UniProt P9WFW3). Note: in the data most compounds retested in dose-response had high values.
T2 sequence (whole entry): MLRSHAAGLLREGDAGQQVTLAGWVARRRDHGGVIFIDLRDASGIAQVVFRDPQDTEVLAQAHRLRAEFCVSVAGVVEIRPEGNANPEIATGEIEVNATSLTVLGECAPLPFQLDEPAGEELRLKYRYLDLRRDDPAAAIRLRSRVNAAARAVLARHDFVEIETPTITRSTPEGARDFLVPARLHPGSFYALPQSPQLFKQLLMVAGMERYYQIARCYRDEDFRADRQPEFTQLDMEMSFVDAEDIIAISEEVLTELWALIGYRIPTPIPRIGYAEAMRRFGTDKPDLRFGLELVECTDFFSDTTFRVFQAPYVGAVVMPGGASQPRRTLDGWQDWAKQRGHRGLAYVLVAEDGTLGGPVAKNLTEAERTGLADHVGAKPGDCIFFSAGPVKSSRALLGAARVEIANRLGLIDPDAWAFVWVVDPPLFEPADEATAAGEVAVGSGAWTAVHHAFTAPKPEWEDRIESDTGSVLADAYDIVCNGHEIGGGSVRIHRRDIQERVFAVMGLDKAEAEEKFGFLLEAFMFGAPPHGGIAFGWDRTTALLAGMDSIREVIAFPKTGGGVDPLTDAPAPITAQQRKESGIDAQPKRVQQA
Description: Assay for Asp RNA synthetase-1 from Mycobacterium tuberculosis. In kind it is functional. The conditions noted are these: 30 µM.

Test [4] has as its target AMP-activated protein kinase, AMPK (Homo sapiens) (UniProt P54646+O43741+P54619+Q9UGJ0+Q9Y478+Q13131+Q9UGI9). As to the kind of experiment: AMP-dependent Kinase enzyme assay. An in vitro enzyme assay that detects ADP turnover that is directly proportional to AMPK activity. This uses naive AMPK that is activated during the assay with MK-8722. In kind it is functional. The settings on record: 30 µM.

Test [5] has as its target Sialic acid-binding Ig-like lectin 9 (Homo sapiens) (UniProt Q9Y336). As to the kind of experiment: Hs-Siglec9 ALPHAscreen SOP 20170721. The settings on record: 10 µM.
The next test deals with Trypanosoma cruzi. Description: Trypanosoma cruzi phosphomannomutase and mannose-1-phosphate guanylyltransferase assay. The settings on record: 10 µM. In kind it is functional.
Test [6] deals with T3, Arginase-2, mitochondrial (Homo sapiens) (UniProt P78540).
T3 sequence (whole entry): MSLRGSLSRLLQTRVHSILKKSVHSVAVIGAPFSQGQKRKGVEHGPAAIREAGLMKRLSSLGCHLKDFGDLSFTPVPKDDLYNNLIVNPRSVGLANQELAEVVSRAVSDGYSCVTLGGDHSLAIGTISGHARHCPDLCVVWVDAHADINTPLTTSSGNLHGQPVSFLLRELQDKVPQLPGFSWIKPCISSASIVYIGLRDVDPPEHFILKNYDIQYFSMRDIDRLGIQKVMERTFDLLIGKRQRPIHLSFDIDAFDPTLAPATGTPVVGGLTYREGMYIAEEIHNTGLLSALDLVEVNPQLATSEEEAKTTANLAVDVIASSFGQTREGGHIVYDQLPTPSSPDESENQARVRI
As to the kind of experiment: in vitro enzyme assay to detect the production of urea directly proportional to the activity of Arginase II. Note: in the data most compounds retested in dose-response had high values. The class given is functional. The settings on record: 33.3 µM.

Test [7] addresses T4, Proteasome subunit beta (Trypanosoma cruzi) (UniProt O96673).
T4 sequence (whole entry): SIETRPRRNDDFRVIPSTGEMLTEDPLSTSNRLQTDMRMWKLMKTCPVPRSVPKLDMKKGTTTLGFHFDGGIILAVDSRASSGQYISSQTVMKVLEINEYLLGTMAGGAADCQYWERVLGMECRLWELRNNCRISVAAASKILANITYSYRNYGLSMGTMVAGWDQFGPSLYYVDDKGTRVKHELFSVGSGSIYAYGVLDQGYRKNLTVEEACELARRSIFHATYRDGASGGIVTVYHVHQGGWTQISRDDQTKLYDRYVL
As to the kind of experiment: Trypanosoma cruzi proteasome chymotrypsin-like activity (TcProtChymo) assay. Note: in the data most compounds retested in dose-response had high values. The conditions noted are these: 9.37 µM. The class given is functional.

The species entered for a further test is Homo sapiens. Description: To identify inhibition of the IFN signalling (Jak-Stat) pathway via expression of an eGFP reporter gene under the control of an IFN-stimulated response element (ISRE) containing MxA promoter. The conditions noted are these: 30 µM. The class given is functional.
In test [8] the target is Shiga toxin 2 (Escherichia coli O157:H7) (UniProt P09385+P09386). As to the kind of experiment: E. coli 0.157:H7 Shiga Toxin SOP - stx2 screening assay. In kind it is functional. The settings on record: 30 µM.
Test [9] addresses T5, Tyrosyl-tRNA synthetase, putative (Trypanosoma cruzi (strain CL Brener)) (UniProt Q4DSP6).
T5 sequence (whole entry): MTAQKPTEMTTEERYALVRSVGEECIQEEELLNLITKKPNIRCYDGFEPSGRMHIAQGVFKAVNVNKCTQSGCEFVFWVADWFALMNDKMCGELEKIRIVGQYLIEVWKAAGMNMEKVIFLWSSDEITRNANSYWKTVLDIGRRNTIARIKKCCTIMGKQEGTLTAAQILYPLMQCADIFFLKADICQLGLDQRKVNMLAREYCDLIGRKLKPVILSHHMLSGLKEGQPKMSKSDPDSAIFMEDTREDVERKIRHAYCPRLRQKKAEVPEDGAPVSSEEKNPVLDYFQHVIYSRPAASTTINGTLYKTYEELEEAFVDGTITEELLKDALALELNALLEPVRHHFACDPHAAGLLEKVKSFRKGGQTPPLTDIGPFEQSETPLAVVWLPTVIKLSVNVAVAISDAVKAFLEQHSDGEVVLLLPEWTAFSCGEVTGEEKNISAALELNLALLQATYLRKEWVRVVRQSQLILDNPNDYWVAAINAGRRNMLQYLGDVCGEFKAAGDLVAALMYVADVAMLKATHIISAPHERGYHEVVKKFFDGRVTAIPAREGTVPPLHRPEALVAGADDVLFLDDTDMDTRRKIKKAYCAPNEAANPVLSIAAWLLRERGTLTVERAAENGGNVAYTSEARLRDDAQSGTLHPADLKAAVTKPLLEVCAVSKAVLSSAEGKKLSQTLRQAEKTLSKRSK
Description: Trypanosoma cruzi tyrosyl tRNA synthetase (TcYRS) _High Tyrosine SOP. Note: in the data most compounds retested in dose-response had high values. The settings on record: 30 µM. The class given is functional.

The target of test [10] is T5, Tyrosyl-tRNA synthetase, putative (Trypanosoma cruzi (strain CL Brener)). As to the kind of experiment: Trypanosoma cruzi tyrosyl tRNA synthetase (TcYRS) SOP. The class given is functional. The settings on record: 30 µM.
The target of test [11] is Chromo domain-containing protein 1 (Saccharomyces cerevisiae (strain ATCC 204508 / S288c) (Baker's yeast)) (UniProt P32657). As to the kind of experiment: ScCHD-1 Enzyme Inhibition Assay. Note: in the data most compounds retested in dose-response had high values. In kind it is functional. The conditions noted are these: 30 µM.

For some assays here: Measured potencies and affinities stand elsewhere.

Sequence of Chromo domain-containing protein 1 (Saccharomyces cerevisiae (strain ATCC 204508 / S288c) (Baker's yeast)) (P32657 whole entry, the tested form may be a part): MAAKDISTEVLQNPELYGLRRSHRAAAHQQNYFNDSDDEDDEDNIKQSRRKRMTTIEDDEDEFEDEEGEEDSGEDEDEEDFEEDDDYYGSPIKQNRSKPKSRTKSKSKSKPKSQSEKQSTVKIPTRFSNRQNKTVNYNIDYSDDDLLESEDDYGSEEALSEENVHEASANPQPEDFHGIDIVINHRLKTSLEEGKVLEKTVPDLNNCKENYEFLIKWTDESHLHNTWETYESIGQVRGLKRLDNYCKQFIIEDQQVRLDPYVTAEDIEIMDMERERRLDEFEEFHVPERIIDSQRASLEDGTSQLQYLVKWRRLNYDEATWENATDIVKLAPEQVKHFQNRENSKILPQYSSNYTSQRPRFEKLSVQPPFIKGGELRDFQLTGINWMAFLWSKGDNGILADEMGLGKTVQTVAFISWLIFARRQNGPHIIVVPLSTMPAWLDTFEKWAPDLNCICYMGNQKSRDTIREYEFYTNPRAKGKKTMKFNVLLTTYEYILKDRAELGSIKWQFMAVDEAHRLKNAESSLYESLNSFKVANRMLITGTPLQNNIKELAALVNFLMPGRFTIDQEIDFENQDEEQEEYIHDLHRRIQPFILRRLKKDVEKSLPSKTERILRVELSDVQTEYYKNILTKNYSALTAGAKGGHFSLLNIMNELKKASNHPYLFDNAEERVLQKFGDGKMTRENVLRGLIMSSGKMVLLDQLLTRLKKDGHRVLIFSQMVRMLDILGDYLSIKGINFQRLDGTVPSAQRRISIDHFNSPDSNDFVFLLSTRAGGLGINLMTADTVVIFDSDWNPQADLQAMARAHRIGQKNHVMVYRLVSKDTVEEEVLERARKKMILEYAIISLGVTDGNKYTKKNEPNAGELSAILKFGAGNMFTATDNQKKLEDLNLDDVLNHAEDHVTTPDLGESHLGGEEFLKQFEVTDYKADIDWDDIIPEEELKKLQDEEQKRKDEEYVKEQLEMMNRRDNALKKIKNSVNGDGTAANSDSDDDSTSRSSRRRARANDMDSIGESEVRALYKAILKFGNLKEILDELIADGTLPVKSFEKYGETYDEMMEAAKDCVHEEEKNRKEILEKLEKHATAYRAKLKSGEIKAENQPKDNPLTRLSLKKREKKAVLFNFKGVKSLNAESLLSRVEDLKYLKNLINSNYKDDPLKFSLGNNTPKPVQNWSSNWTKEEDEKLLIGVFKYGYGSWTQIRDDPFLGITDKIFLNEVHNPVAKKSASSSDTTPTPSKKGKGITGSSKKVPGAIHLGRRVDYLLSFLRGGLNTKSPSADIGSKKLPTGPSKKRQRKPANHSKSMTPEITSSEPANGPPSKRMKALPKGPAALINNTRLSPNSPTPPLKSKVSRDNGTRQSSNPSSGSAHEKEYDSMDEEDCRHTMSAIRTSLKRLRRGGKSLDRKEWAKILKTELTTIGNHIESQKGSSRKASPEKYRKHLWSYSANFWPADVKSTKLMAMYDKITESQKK
Sequence of Protein translocase subunit SecA (Escherichia coli (strain K12)) (P10408 whole entry): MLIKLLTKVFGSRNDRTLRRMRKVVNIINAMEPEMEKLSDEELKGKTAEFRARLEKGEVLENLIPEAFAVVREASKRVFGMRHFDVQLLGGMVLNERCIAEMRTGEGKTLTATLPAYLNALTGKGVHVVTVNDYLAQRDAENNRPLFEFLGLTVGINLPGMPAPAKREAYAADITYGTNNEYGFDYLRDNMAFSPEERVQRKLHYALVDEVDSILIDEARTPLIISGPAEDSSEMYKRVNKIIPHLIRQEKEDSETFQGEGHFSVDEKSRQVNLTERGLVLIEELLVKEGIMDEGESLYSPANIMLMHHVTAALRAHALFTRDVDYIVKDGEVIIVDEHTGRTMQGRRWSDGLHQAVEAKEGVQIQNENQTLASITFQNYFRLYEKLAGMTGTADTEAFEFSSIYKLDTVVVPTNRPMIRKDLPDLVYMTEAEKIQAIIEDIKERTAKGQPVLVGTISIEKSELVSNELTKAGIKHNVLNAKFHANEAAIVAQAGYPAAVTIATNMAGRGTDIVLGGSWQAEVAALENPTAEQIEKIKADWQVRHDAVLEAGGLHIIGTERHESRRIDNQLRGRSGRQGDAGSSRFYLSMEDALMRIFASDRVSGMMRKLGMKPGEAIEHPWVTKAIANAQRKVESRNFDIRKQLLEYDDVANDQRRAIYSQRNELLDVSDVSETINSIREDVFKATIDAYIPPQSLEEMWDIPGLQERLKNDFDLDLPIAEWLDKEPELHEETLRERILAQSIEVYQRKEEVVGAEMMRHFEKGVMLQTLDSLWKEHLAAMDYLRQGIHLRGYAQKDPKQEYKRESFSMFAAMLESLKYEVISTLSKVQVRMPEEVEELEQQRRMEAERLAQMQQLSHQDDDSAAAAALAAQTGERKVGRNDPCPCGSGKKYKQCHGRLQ
Sequence of Sialic acid-binding Ig-like lectin 9 (Homo sapiens) (Q9Y336 whole entry): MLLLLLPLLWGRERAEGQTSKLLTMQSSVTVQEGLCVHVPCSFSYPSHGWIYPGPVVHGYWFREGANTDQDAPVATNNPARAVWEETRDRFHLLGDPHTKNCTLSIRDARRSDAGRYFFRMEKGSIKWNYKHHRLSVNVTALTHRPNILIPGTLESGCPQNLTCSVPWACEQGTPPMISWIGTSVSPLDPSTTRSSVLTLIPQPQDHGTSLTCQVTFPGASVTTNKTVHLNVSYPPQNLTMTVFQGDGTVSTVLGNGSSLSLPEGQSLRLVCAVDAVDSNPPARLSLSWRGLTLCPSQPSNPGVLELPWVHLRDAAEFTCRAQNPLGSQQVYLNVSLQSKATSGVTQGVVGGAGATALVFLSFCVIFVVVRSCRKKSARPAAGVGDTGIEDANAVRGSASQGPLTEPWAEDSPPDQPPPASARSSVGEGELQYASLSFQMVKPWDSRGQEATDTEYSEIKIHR

Take `CC1=N[C@@]2(CC[C@@H]3CNC[C@@H]32)C(=O)N1CC(C)C`: the Percent Effect is 0.0241% in test [1]; 13.5% in test [2]; 7.41% in test [3]; -8.73% in test [4]; -11.6% in [5]; -6.35% with Trypanosoma cruzi. Also, the Percent Effect in test [6] was 7.96%; in test [7] it was 11.2%; in the test listed under Homo sapiens, 30.2%; in test [8], -6.54%; in [9], -1.08%; in test [10], 0%. Moreover, the Percent Effect in test [11] is -5.25%.

Take `O=C(COc1cccc(F)c1)N1C[C@@H](O)[C@H](N2CCCC2)C1`: the Percent Effect was 0.584% in test [1]; 4.05% in test [2]; -0.878% in [3]; 10.1% in test [4]; 2.64% in test [5]; 4.94% in the test with Trypanosoma cruzi. Also, the Percent Effect is 0.696% in test [6]; 7.33% in test [7]; -0.848% in the test listed under Homo sapiens; -11.4% in test [8]; 0% in test [9]; -3.9% in test [10]. Also, the Percent Effect in test [11] was -18.1%.

For `O=C(c1cc(-n2cnnn2)ccc1Cl)N1CCC2(CC1)OCCO2`, the Percent Effect is -3.84% in test [1]; 5.26% in test [2]; 0.24% in [3]; 3.99% in test [4]; 7.5% in test [5]; -3.21% in the test with Trypanosoma cruzi. Moreover, the Percent Effect in [6] is -3.55%; in test [7], 8.53%; in the test listed under Homo sapiens, 7.36%; in test [8], -4.29%; in [9], 3.19%; in [10] it was 5.2%. In test [11], the Percent Effect is -4.14%.

Consider `Cc1cccc(C(=O)N2C[C@@H]3OCCN(C(C)C)[C@@H]3C2)n1`, for which the Percent Effect in [1] is -0.342%; in test [2] it was 0%; in test [3], 2.88%; in [4], 1.78%; in test [5] it was 5.46%; with Trypanosoma cruzi, 1.74%. In addition, the Percent Effect in [6] was -50%; in test [7], 5.81%; in the test filed under Homo sapiens, -20.9%; in test [8], -1.16%; in test [9], -26%; in [10], 2.5%. In addition, the Percent Effect in test [11] was determined as 0.0349%.

For `c1ccc(CO[C@@H]2CO[C@@]3(CCN(Cc4ccccn4)C3)C2)nc1`, the Percent Effect is -5.26% in test [1]; 6.67% in [2]; 0.581% in test [3]; 5.55% in test [4]; 4.84% in test [5]; -1.18% with Trypanosoma cruzi. Further, the Percent Effect in test [6] was 4.75%; in [7], 6.84%; in the test filed under Homo sapiens, -42%; in test [8], -15.8%; in [9], 5.29%; in [10] it was 5.13%. In addition, the Percent Effect in test [11] is -3.05%.
